Source: PubChem BioAssay (Tox21)
Records with an inconclusive call do not appear. A call without a number means that no potency is given here. Active and inactive are the calls of the source. Calls follow the shape of the dose curve; as a rule, active = well fitted inhibition curve with a large enough effect in the signal ratio in the repeat runs, with a control signal flat; inconclusive = weak or mixed curves, or effect the other way; inactive = flat fitted curve, though single readings scatter; the % refers to the signal ratio.

The compounds below were run against D(2) dopamine receptor (Homo sapiens) (UniProt P14416) (assay: Dopamine D2 receptor (DRD2) small molecule antagonists, cell-based qHTS assay (AID 1963595)). Conditions: HEK293-DRD2 cAMP HTRF antagonist mode; series mostly up to 92.4 µM; activity change, negative = inhibition: at the top concentration.
Chain of D(2) dopamine receptor (Homo sapiens) (P14416 whole entry, looked up): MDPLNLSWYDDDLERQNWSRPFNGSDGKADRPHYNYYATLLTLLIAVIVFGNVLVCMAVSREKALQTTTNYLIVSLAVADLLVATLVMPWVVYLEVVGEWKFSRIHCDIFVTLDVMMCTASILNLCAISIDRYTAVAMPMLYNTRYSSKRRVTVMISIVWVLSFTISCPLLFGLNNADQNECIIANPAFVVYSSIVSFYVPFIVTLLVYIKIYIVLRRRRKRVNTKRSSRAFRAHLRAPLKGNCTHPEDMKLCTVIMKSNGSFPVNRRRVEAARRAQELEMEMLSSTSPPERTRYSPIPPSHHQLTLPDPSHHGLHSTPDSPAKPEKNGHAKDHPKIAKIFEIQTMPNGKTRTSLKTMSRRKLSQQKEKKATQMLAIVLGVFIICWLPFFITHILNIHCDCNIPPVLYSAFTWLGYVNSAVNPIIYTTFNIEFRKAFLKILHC
Description: National Center for Advancing Translational Sciences [NCATS]
Division of Preclinical Innovation [DPI]
U.S. Environmental Protection Agency [EPA]
National Institutes of Environmental Health Sciences [NIEHS]
National Toxicology Program [NTP]
U.S. Food and Drug Administration [FDA]
DRD2 is the D2 subtype of the dopamine receptor, which is coupled to Gi subtype of G protein-coupled receptor. This G protein-coupled receptor inhibits adenylyl cyclase activity. The DRD2-HEK293 cell line stably expressing D2 dopamine receptor can be used for screening agonists and antagonists of interactions between D2 and its ligands. The Hek293-DRD2 cAMP assay is based on HTRF technology. It measures changes of cAMP accumulation in response to Gi coupled GPCR activation or inhibition.
Tox21 Assay Protocol Summary:
DRD2-Hek293 cells were dispensed at 600 cells/3uL/well in 1536-well white plates using a Multidrop Dispenser. After the assay plates were incubated at a 37 C/5% CO2 incubator for 24 h, 1 uL of Ro20-1724 at final concentration of 0.1 mM was transferred to the assay plate by a Flying Reagent Dispenser. Following Ro20-1724 addition, 23 nL of compound dissolved in DMSO, positive controls or DMSO only was added to the assay plates via Wako pintool station. The assay plates were incubated at room temperature for 10 min. Next, 1 uL of mixture of NKH477 (final concentration at 200 nM) and quinpirole (final concentration at 12 nM) was added into the plates. After the assay plates were incubated at room temperature for an additional 30 min, 2.5 ul/well of cAMP-d2 and 2.5 ul/well of anti-cAMP-cryptate were added respectively into the assay plates using a Flying Reagent Dispenser. The plates were incubated at room temperature for 1 h. The fluorescence intensity in the plates was measured at 340 nm excitation and 665 & 620 nm emission by an Envision plate reader.
With `N#CC1(N=NC2(C#N)CCCCC2)CCCCC1` the “activity change, negative = inhibition” value was -2.51% (inactive).
With `ClCC(Cl)CCl` the Potency was “inactive”.
In the case of `CCCCCCC#N`, the “activity change, negative = inhibition” value is reported as 0.135% (inactive).
With `CC(C)(C)OOC(C)(C)CCC(C)(C)OOC(C)(C)C` the “activity change, negative = inhibition” value was 6.57% (inactive).
`CCCCCCCCC(=O)NCc1ccc(O)c(OC)c1` was tested, and the Potency was “inactive”.
With `Oc1ccc(Cl)cc1Cc1ccccc1` the Potency was “inactive”.
`CC(NC(C)(C)C)C(=O)c1cccc(Cl)c1` (stereo not given) was tested, and the Potency was “inactive”.
In the case of `COS(=O)(=O)OC`, the “activity change, negative = inhibition” value is reported as 12.1% (inactive).
`c1ccc(-c2ccccc2)cc1` was tested, and the Potency was “inactive”.
With `[O-][Cl+2]([O-])O` the Potency was “inactive”.
In the case of `COc1ccc(N)cc1`, the Potency is reported as “inactive”.
With `CN(C)C(=O)C(c1ccccc1)c1ccccc1` the Potency was “inactive”.
With `CN1CC[C@]23c4c5ccc(O)c4O[C@H]2[C@@H](O)CC[C@H]3[C@H]1C5` the “activity change, negative = inhibition” value was -4.6% (inactive).
For `[Cd+2].[Cl-].[Cl-]`, the Potency was “inactive”.
For `CC(C)OC(=O)Cc1ccccc1`, the “activity change, negative = inhibition” value was -7.41% (inactive).
For `CCCN(CCOc1c(Cl)cc(Cl)cc1Cl)C(=O)n1ccnc1`, the “activity change, negative = inhibition” value was -5.49% (inactive).
`O=C(Cl)/C=C/C(=O)Cl` was tested, and the “activity change, negative = inhibition” value was -0.304% (inactive).
`CCCCN(CC)C(=O)SCCC` was tested, and the Potency was “inactive”.
`C[N+](C)(C)C` was tested, and the Potency was “inactive”.
In the case of `Nc1ccc(N)cc1`, the Potency is reported as “inactive”.
For `CCc1cccc(CC)c1N(COC)C(=O)CCl`, the Potency was “inactive”.
For `CCN(CC)Cc1nccn1-c1ccc([N+](=O)[O-])cc1C(=O)c1ccccc1Cl`, the “activity change, negative = inhibition” value was -0.526% [at 42.5 µM] (inactive).
With `C=CCBr` the “activity change, negative = inhibition” value was 1.04% (inactive).
For `C#C[C@]1(O)CC[C@H]2[C@@H]3CCC4=CC(=O)CC[C@]4(C)[C@H]3CC[C@@]21C`, the Potency was “inactive”.
With `O=C(O)c1ccccn1` the Potency was “inactive”.
With `O=[N+]([O-])O[C@H]1CO[C@H]2[C@@H]1OC[C@H]2O[N+](=O)[O-]` the “activity change, negative = inhibition” value was -2.38% [at 42.5 µM] (inactive).
In the case of `CS(=O)(=O)Cl`, the “activity change, negative = inhibition” value is reported as 11.3% (inactive).
In the case of `Cn1cc(-c2ccccc2)c(=O)c(-c2cccc(C(F)(F)F)c2)c1`, the Potency is reported as “inactive”.
In the case of `CC(C)(C)C(O)(CCc1ccc(Cl)cc1)Cn1cncn1` (stereo not given), the Potency is reported as “inactive”.
`Nc1ccc([As](=O)(O)O)cc1` was tested, and the Potency was “inactive”.
In the case of `c1cc2c(c(N3CCNCC3)c1)OCCO2`, the “activity change, negative = inhibition” value is reported as -0.483% [at 42.5 µM] (inactive).
In the case of `CC(C#N)CCC#N` (stereo not given), the Potency is reported as “inactive”.
For `CCCN(CCC)N=O`, the Potency was “inactive”.
With `Clc1ccc(C(c2ccc(Cl)cc2)C(Cl)Cl)cc1` the “activity change, negative = inhibition” value was 2.19% (inactive).
With `CNC(=O)O/N=C/C(C)(C)SC` the Potency was “inactive”.
With `CN1C(=O)NC(=O)C(C)(C2=CCCCC2)C1=O` (stereo not given) the “activity change, negative = inhibition” value was -1.71% [at 42.5 µM] (inactive).
With `CCC(C)(CC)c1cc(NC(=O)c2c(OC)cccc2OC)on1` the Potency was “inactive”.
For `CN(C)CCO`, the Potency was “inactive”.
With `CCCCOCCOC(C)=O` the Potency was “inactive”.
For `CN(C)C(=S)S`, the Potency was “inactive”.
